Broadly, the inhibition is the relative decrease from the control value, in per cent.

The values that follow come from PubChem BioAssay AID743060 (The Scripps Research Institute Molecular Screening Center, 2013).

SMILES strings stand for the structures. Where “and” joins values, the source holds several entries; their conditions need not be identical. Equal values may be shown once.

The experiment in a line: T. brucei methionyl-tRNA synthetase enzyme inhibition – biochemical, radioactivity, round 1, late-stage follow-up (AID 743060). The conditions noted are these: purified enzyme, radiolabel aminoacylation, scintillation, 2 h; at 1 µM; stronger effect = higher value.
Take `O=C(CSC1CC(=O)N(c2cccc(Cl)c2)C1=O)Nc1ccc(Br)cc1` (stereo not given): the inhibition amounted to 23.7%.
Next, `COc1ccccc1NC(=O)Cn1cc(C(=O)C(=O)N2CCOCC2)c2ccccc21`: -14.4%.
Next, `COc1ccc(CCN(C(=S)Nc2ccccc2)C2CC(=O)N(c3ccc(Cl)cc3)C2=O)cc1` (stereo not given): 92.7%; `O=C(Nc1ccc(F)c(Cl)c1)C1CC(=O)n2c(nc3ccccc32)N1` (stereo not given): 44.9% and 55.3%.
As for `CCO[C@H]1OC(C(=O)NCc2nc3ccccc3[nH]2)=C[C@@H](c2ccc(Br)cc2)[C@@H]1CCCO`, the inhibition was determined as 0.88%.
As to `O=C1CC(N(CCc2ccccc2)C(=S)Nc2ccccc2)C(=O)N1c1ccc(Br)cc1` (stereo not given), the inhibition was found to be 84.2%.
Regarding `O=C(CC=NOCc1ccc([N+](=O)[O-])cc1)Nc1ccc(Cl)cc1`, the inhibition is 28.6%.
For the compound `O=C(Cn1cc(C(=O)C(=O)N2CCOCC2)c2ccccc21)NCC1CCCO1` (stereo not given), the inhibition was -3.8%.
Next, `CCN(CC)C(=O)C(=O)c1cn(CC(=O)Nc2cccc(C(F)(F)F)c2)c2ccccc12`: 95.4%.
The same measure for `COc1ccccc1NS(=O)(=O)c1cccc(NC(=O)Nc2ccccc2)c1`: 57%; for `CC(=O)c1ccc(N2CCN(C(=O)CCCn3c(=O)[nH]c4ccc(Br)cc4c3=O)CC2)cc1`: 68.1%.
For the compound `O=C(Cn1cc(C(=O)c2ccccc2)c2ccccc21)Nc1cccc(C(F)(F)F)c1`, the inhibition was 22%.
The same measure for `O=C(NCCc1nc2ccccc2[nH]1)c1ccc(Cl)c([N+](=O)[O-])c1`: 89.8%; for `O=C(N/C(=C\c1cccnc1)c1nc2ccccc2[nH]1)c1cccc(Br)c1`: 14.4%; for `Brc1cnc2nc(SCc3nc4ccccc4[nH]3)[nH]c2c1`: 23.7%.
Next, `O=C(CCC(=O)Nc1cccc([N+](=O)[O-])c1)NN=Cc1cccs1`: 6.25%; `O=C(NCc1nc2ccccc2[nH]1)C1=C[C@H](C2CC2)C[C@H](OCc2ccc(CO)cc2)O1`: -3.3%; `CC(=O)c1c[nH]c(C(=O)NCc2cccc(C(F)(F)F)c2)c1`: 44.6%.
Consider `O=C(NCc1nc2ccccc2[nH]1)C1=C[C@H](c2ccc(Br)cc2)C[C@H](OCCCCO)O1`, for which the inhibition was found to be 51.6%.
Next, `Cc1ccc(C(=O)NCCc2nc3ccccc3[nH]2)cc1C`: -10.8%; `COc1ccc(CNC(=O)CSc2nnc3c(n2)[nH]c2ccc(F)cc23)cc1`: 47.5%.
The same measure for `Cc1cccc2[nH]c(CCN(C)C(=O)c3cccc(C4CCNC4)c3)nc12` (stereo not given): -7.8%; for `CCCCCCCCCC1NC(C(=O)O)Cc2c1[nH]c1ccccc21` (stereo not given): 64.7%; for `CC(C)(C)[C@H]1C=C(C(=O)NCc2nc3ccccc3[nH]2)O[C@@H](OCc2ccc(CO)cc2)C1`: 21.6%.
Next, `O=C(Cn1cc(C(=O)C(=O)N2CCOCC2)c2ccccc21)Nc1cccc(C(F)(F)F)c1`: 87.5%; `COc1ccc(CCN(C(=O)c2cccc(F)c2)C2CC(=O)N(c3ccc(Br)cc3)C2=O)cc1` (stereo not given): -5.29%.
In the case of `CC(=O)N(CCc1ccccc1)C1CC(=O)N(c2ccc(Br)cc2)C1=O` (stereo not given), the inhibition was -12.2%.
In the case of `O=C(Cn1cc(C(=O)C(=O)N2CCOCC2)c2ccccc21)NCc1ccccc1`, the inhibition is -0.16%.
The same measure for `O=C(NCCc1nc2ccccc2[nH]1)c1c(F)cccc1F`: 2.62%; for `CCN(CC)C(=O)C(=O)c1cn(CC(=O)Nc2cccc(OC)c2)c2ccccc12`: 41.4%; for `O=C(C(=O)N1CCOCC1)c1cn(CC(=O)N2CCCc3ccccc32)c2ccccc12`: -6%.
Next, `CNC(=S)N(CCc1ccccc1)C1CC(=O)N(c2ccc(Br)cc2)C1=O` (stereo not given): 96.6%; `O=C1CC(SCc2nc3ccccc3[nH]2)C(=O)N1c1cccc(Cl)c1` (stereo not given): 19.7%.
As for `CCN(CCc1nc2ccc(C)cc2[nH]1)C(=O)c1ccc2ncccc2c1`, the inhibition was -4.55%.
On to `CC(CC(=O)Nc1cccc(Br)c1)=NNC(=O)c1ccc(O)cc1O`, for which the inhibition is 36.5%.
